# Results: paper PMC8384837, “Expanding the binding specificity for RNA recognition by a PUF domain”
# Numbering of substitutions follows the chain as printed.
# Experiments:
# Test in all cases: yeast three-hybrid, YBZ-1, SC-Leu-His + 0.5 mM 3-AT, 4 days
# Conditions in all cases: tags: N-Gal4 AD-HA kept; label: inside an RPR1-promoter hybrid RNA with tandem MS2 sites; ssRNA
# [1] = biological target: PUM1 PUF domain R3-SHA (Homo sapiens, UniProt Q14671 828-1176, C935S;R936H;Q939A)
# Outline: (§1)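 The interaction score is the logarithmic change in variant frequency from input to selection. It uses log2, with a pseudocount of 1 for absent variants, and frequencies came from PCR-amplified, Illumina-sequenced repeat regions. The libraries were Pumilio-1 PUF domains randomized at the three base-contacting residues per repeat, co-expressed with matching RNA elements in strain YBZ-1 (LexA–MS2 coat fusion, HIS3 reporter). Plating lasted four days on SC-Leu (input) or SC-Leu-His + 0.5 mM 3-AT (selection).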
# [2] = biological target: PUM1 PUF domain R4-EHL (Homo sapiens, UniProt Q14671 828-1176, N971E;Q975L)
# Outline: as §1
# [3] = biological target: T1, PUM1 PUF domain R6-LWC (Homo sapiens, UniProt Q14671 828-1176, N1043L;Y1044W;Q1047C)
# T1 sequence: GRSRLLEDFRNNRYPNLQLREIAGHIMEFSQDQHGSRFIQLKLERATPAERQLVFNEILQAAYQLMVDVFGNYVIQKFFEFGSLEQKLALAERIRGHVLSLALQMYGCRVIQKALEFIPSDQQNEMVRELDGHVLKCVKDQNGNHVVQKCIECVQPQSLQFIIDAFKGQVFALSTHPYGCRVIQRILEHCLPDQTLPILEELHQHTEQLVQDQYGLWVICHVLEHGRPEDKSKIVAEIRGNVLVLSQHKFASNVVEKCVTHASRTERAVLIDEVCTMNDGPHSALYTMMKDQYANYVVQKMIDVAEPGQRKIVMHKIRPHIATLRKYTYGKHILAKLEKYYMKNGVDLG
# Outline: as §1
# [4] = biological target: PUM1 PUF domain R3-TFW (Homo sapiens, UniProt Q14671 828-1176, C935T;R936F;Q939W)
# Outline: as §1
# [5] = biological target: T2, PUM1 PUF domain R6-GFC (Homo sapiens, UniProt Q14671 828-1176, N1043G;Y1044F;Q1047C)
# T2 sequence: T1 sequence with L216G, W217F
# Outline: as §1
# [6] = biological target: PUM1 PUF domain R3-VWS (Homo sapiens, UniProt Q14671 828-1176, C935V;R936W;Q939S)
# Outline: as §1
# [7] = biological target: PUM1 PUF domain R4-SPC (Homo sapiens, UniProt Q14671 828-1176, N971S;H972P;Q975C)
# Outline: as §1
# [8] = biological target: PUM1 PUF domain R4-DYA (Homo sapiens, UniProt Q14671 828-1176, N971D;H972Y;Q975A)
# Outline: as §1
# [9] = biological target: PUM1 PUF domain R7-LTL (Homo sapiens, UniProt Q14671 828-1176, S1079L;N1080T;E1083L)
# Outline: as §1
# [10] = biological target: PUM1 PUF domain R7-RRF (Homo sapiens, UniProt Q14671 828-1176, S1079R;N1080R;E1083F)
# Outline: as §1
# [11] = biological target: PUM1 PUF domain R2-RKG (Homo sapiens, UniProt Q14671 828-1176, N899R;Y900K;Q903G)
# Outline: as §1
# [12] = biological target: PUM1 PUF domain R2-AWW (Homo sapiens, UniProt Q14671 828-1176, N899A;Y900W;Q903W)
# Outline: as §1
# [13] = biological target: PUM1 PUF domain R5-FNG (Homo sapiens, UniProt Q14671 828-1176, C1007F;R1008N;Q1011G)
# Outline: as §1
# [14] = biological target: PUM1 PUF domain R5-GNW (Homo sapiens, UniProt Q14671 828-1176, C1007G;R1008N;Q1011W)
# Outline: as §1
# PUM1 PUF domain R2-AWW, sequence (Q14671 828-1176 N899A/Y900W/Q903W): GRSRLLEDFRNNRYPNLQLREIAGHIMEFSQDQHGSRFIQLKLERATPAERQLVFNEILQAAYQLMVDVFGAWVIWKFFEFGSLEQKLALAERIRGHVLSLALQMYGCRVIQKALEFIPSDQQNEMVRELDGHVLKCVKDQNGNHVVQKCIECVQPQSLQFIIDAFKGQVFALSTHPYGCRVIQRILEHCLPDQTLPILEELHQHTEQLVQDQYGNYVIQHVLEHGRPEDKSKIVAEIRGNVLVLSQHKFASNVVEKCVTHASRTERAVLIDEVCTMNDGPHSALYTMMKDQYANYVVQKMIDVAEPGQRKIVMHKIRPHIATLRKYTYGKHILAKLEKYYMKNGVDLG
# PUM1 PUF domain R4-SPC, sequence (Q14671 828-1176 N971S/H972P/Q975C): as the sequence (Q14671 828-1176 N899A/Y900W/Q903W) above, with A72N, W73Y, W76Q, N144S, H145P, Q148C counted along it
# PUM1 PUF domain R7-RRF, sequence (Q14671 828-1176 S1079R/N1080R/E1083F): as the sequence (Q14671 828-1176 N899A/Y900W/Q903W) above, with A72N, W73Y, W76Q, S252R, N253R, E256F counted along it
# PUM1 PUF domain R2-RKG, sequence (Q14671 828-1176 N899R/Y900K/Q903G): as the sequence (Q14671 828-1176 N899A/Y900W/Q903W) above, with A72R, W73K, W76G counted along it
# PUM1 PUF domain R5-GNW, sequence (Q14671 828-1176 C1007G/R1008N/Q1011W): as the sequence (Q14671 828-1176 N899A/Y900W/Q903W) above, with A72N, W73Y, W76Q, C180G, R181N, Q184W counted along it
# PUM1 PUF domain R3-VWS, sequence (Q14671 828-1176 C935V/R936W/Q939S): as the sequence (Q14671 828-1176 N899A/Y900W/Q903W) above, with A72N, W73Y, W76Q, C108V, R109W, Q112S counted along it
# PUM1 PUF domain R5-FNG, sequence (Q14671 828-1176 C1007F/R1008N/Q1011G): as the sequence (Q14671 828-1176 N899A/Y900W/Q903W) above, with A72N, W73Y, W76Q, C180F, R181N, Q184G counted along it
sequence,measurement,setting,value
GGCUAGAACUAGUGGAUCCCCCGGCGCCCGGCGGCUCGAGCCCGGGUAAGUGUAAAUAGUCUGCAUGCCGCCGGGCGCCAUGCCUGCAGGUCGACUCUAGAAAACAUG,binding signal,[1],4.29 log2 enrichment (interaction score)
same,binding signal,[2],3.16 log2 enrichment (interaction score)
same,binding signal,[3],5.46 log2 enrichment (interaction score)
same,binding signal,[4],4.12 log2 enrichment (interaction score)
same,binding signal,[5],2.74 log2 enrichment (interaction score)
same,binding signal,[6],2.46 log2 enrichment (interaction score)
same,binding signal,[7],3.42 log2 enrichment (interaction score)
GGCUAGAACUAGUGGAUCCCCCGGCGCCCGGCGGCUCGAGCCCGGGUAAGUGUAUAUAGUCUGCAUGCCGCCGGGCGCCAUGCCUGCAGGUCGACUCUAGAAAACAUG,binding signal,[8],7.28 log2 enrichment (interaction score)
same,binding signal,[7],2.92 log2 enrichment (interaction score)
GGCUAGAACUAGUGGAUCCCCCGGCGCCCGGCGGCUCGAGCCCGGGUAAGUGUACAUAGUCUGCAUGCCGCCGGGCGCCAUGCCUGCAGGUCGACUCUAGAAAACAUG,binding signal,[2],1.89 log2 enrichment (interaction score)
GGCUAGAACUAGUGGAUCCCCCGGCGCCCGGCGGCUCGAGCCCGGGUAAGUUUAAAUAGUCUGCAUGCCGCCGGGCGCCAUGCCUGCAGGUCGACUCUAGAAAACAUG,binding signal,[9],4.96 log2 enrichment (interaction score)
same,binding signal,[10],4.42 log2 enrichment (interaction score)
GGCUAGAACUAGUGGAUCCCCCGGCGCCCGGCGGCUCGAGCCCGGGUAAGUGUAAAGAGUCUGCAUGCCGCCGGGCGCCAUGCCUGCAGGUCGACUCUAGAAAACAUG,binding signal,[11],4.62 log2 enrichment (interaction score)
same,binding signal,[12],0.42 log2 enrichment (interaction score)
GGCUAGAACUAGUGGAUCCCCCGGCGCCCGGCGGCUCGAGCCCGGGUAAGUGUUAAUAGUCUGCAUGCCGCCGGGCGCCAUGCCUGCAGGUCGACUCUAGAAAACAUG,binding signal,[13],3.1 log2 enrichment (interaction score)
same,binding signal,[14],3.72 log2 enrichment (interaction score)
GGCUAGAACUAGUGGAUCCCCCGGCGCCCGGCGGCUCGAGCCCGGGUAAGUCUAAAUAGUCUGCAUGCCGCCGGGCGCCAUGCCUGCAGGUCGACUCUAGAAAACAUG,binding signal,[10],3.82 log2 enrichment (interaction score)
GGCUAGAACUAGUGGAUCCCCCGGCGCCCGGCGGCUCGAGCCCGGGUAAGUGUAAAAAGUCUGCAUGCCGCCGGGCGCCAUGCCUGCAGGUCGACUCUAGAAAACAUG,binding signal,[12],7.76 log2 enrichment (interaction score)
